Source: PubChem BioAssay (EPA / NIEHS)
Active and inactive are the calls of the source. How the source made its calls: active means hit-call score of the fitted dose curve at least 0.9, where 1 is the maximum; inactive means score below 0.9.

system: not listed separately; assay: ATG_ERE_CIS: Attagene CIS-FACTORIAL HepG2 Assay for Estrogen Response Element (ERE) (AID 2282940); details: HepG2 ERE cis-reporter, Attagene RNA transcript; actives raise or lower the signal
In short: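 Cells used were human hepatoma HepG2, transfected with multiple reporter transcription units under cis-regulatory promoters. Reporter mRNA, read 24 h post-dosing via fluorescent RT-PCR products on capillary electrophoresis, was fitted bidirectionally relative to DMSO.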

| SMILES | outcome | AC50 |
| --- | --- | --- |
| CCCCNP(N)(N)=S | inactive |  |
| Nc1ccccc1C(=O)Oc1ccc2ccccc2c1 |  | 18.1 µM (active) |
| N#CCNCC#N | inactive |  |
| CN1C[C@H](C(=O)N[C@]2(C)O[C@@]3(O)[C@@H]4CCCN4C(=O)[C@H](Cc4ccccc4)N3C2=O)C=C2c3cccc4[nH]cc(c34)C[C@H]21 | inactive |  |
| CCCCOP(=O)(O)OCCCC | inactive |  |
| c1cc(OCC2CO2)ccc1Cc1ccc(OCC2CO2)cc1 (centres undefined) | inactive |  |
| C=CC(=O)OCCCCOC(=O)C=C | inactive |  |
| c1ccc2c(c1)CCCC2 | inactive |  |
| COc1ncc(F)c2nc(S(=O)(=O)Nc3c(F)cccc3F)nn12 | inactive |  |
| O=C(O)C(Br)Br | inactive |  |

system: not listed separately; assay: ATG_Ets_CIS: Attagene CIS-FACTORIAL HepG2 Assay for human Erythroblast Transformation Specific (ETS) (AID 2282941); details: HepG2 ETS cis-reporter transcription, actives raise or lower the signal
In short: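 After transient cis-reporter transfection, HepG2 cells receive test chemical for 24 h. Reporter mRNA levels, measured by RT-PCR and capillary electrophoresis fluorescence, are analysed bidirectionally relative to the DMSO baseline.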

| SMILES | outcome | AC50 |
| --- | --- | --- |
| CCCCCCCCCCCC#N | inactive |  |
| O=C(NC(=O)c1c(F)cccc1F)Nc1ccc(Oc2ccc(C(F)(F)F)cc2Cl)cc1F | inactive |  |
| CC1CCCC1.[C-]#[O+].[C-]#[O+].[C-]#[O+].[Mn] | inactive |  |
| CCCCNP(N)(N)=S | inactive |  |
| CC(=O)C=Cc1ccccc1 |  | 100 µM (active) |
| CCC(=O)c1ccc(Cl)cc1 | inactive |  |
| Nc1ccccc1C(=O)Oc1ccc2ccccc2c1 |  | 75.7 µM (active) |
| C=CC(=O)OC | inactive |  |
| CC(C)CCCCCCCOC(=O)c1ccccc1C(=O)OCCCCCCCC(C)C | inactive |  |
| N#CCNCC#N | inactive |  |
| CN(C)N | inactive |  |
| CN1C[C@H](C(=O)N[C@]2(C)O[C@@]3(O)[C@@H]4CCCN4C(=O)[C@H](Cc4ccccc4)N3C2=O)C=C2c3cccc4[nH]cc(c34)C[C@H]21 | inactive |  |
| O=[N+]([O-])C=Cc1ccccc1 | inactive |  |
| Nc1ccc(Cl)c(Cl)c1 | inactive |  |
| CCCCOP(=O)(O)OCCCC | inactive |  |
| O=C(O)CCl | inactive |  |
| CC(O)CN(CC(C)O)CC(C)O (centres undefined) | inactive |  |
| Nc1cc(Cl)cc(Cl)c1 | inactive |  |
| O=[N+]([O-])c1ccc(Cl)cc1 | inactive |  |

| SMILES | outcome | AC50 |
| --- | --- | --- |
| Cc1ccc(C)c2ccccc12 | inactive |  |
| C=CCO | inactive |  |
| COC(=O)COc1ccc(Cl)cc1Cl | inactive |  |
| [CH3][Sn]([Cl])([Cl])[Cl] | inactive |  |
| CC(=O)c1cc2c(cc1C)C(C)(C)C(C)CC2(C)C (centres undefined) | inactive |  |
| Nc1ccc(-c2ccc(N)c(N)c2)cc1N | inactive |  |
| c1cc(OCC2CO2)ccc1Cc1ccc(OCC2CO2)cc1 (centres undefined) | inactive |  |
| C=CC(=O)OCCCCOC(=O)C=C |  | 77.3 µM (active) |
| c1ccc2c(c1)CCCC2 | inactive |  |
| CCOC(=O)C1OC1(C)c1ccccc1 (centres undefined) | inactive |  |
| [Cl][Sb]([Cl])[Cl] | inactive |  |
| COc1ncc(F)c2nc(S(=O)(=O)Nc3c(F)cccc3F)nn12 | inactive |  |
| CC(C)[C@@H](C(=O)O[C@@H](C#N)c1cccc(Oc2ccccc2)c1)c1ccc(Cl)cc1 | inactive |  |
| C[C@]12CC[C@H]3[C@@H](CC[C@@]45O[C@@H]4C(O)=C(C#N)C[C@]35C)[C@@H]1CC[C@@H]2O | inactive |  |
| O=[N+]([O-])c1cc([N+](=O)[O-])c2ccccc2c1 | inactive |  |
| O=C(O)C(Br)Br | inactive |  |
| C=CC(=O)OCCO | inactive |  |
| CCCCCCCCCCCCCCCC[N+](C)(C)C |  | 100 µM (active) |

biological target: Hepatocyte nuclear factor 3-beta (Homo sapiens) (UniProt Q9Y261); assay: ATG_FoxA2_CIS: Attagene CIS-FACTORIAL HepG2 Assay for human Forkhead box A2 (FOXA2) (AID 2282942); details: HepG2 cis-reporter transcription factor activity, 24 h; actives raise or lower the signal
In short: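 Readout: fluorescent reporter transcripts resolved by capillary electrophoresis after RT-PCR. Transiently transfected HepG2, 24 h compound exposure, endogenous TF activity at cis promoter elements. Gain or loss of signal fitted relative to DMSO.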

Hepatocyte nuclear factor 3-beta (Homo sapiens), sequence (Q9Y261 whole entry, looked up): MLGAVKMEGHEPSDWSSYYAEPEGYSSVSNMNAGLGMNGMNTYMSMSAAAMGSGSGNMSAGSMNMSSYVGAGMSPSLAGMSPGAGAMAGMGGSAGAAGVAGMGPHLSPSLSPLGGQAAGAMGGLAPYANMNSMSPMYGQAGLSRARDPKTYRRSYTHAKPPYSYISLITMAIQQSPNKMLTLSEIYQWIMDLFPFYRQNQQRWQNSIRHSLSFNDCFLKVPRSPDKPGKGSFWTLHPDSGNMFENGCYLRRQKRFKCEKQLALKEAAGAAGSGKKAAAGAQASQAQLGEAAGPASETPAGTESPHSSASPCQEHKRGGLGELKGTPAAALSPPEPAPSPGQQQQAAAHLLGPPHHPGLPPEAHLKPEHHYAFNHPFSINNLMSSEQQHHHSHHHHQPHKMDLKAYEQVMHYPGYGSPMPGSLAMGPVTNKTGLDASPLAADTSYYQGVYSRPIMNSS

| SMILES | outcome | AC50 |
| --- | --- | --- |
| CCCCCCCCCCCC#N | inactive |  |
| O=C(NC(=O)c1c(F)cccc1F)Nc1ccc(Oc2ccc(C(F)(F)F)cc2Cl)cc1F | inactive |  |
| CC1CCCC1.[C-]#[O+].[C-]#[O+].[C-]#[O+].[Mn] | inactive |  |
| CCCCNP(N)(N)=S | inactive |  |
| CC(=O)C=Cc1ccccc1 | inactive |  |
| CCC(=O)c1ccc(Cl)cc1 | inactive |  |
| Nc1ccccc1C(=O)Oc1ccc2ccccc2c1 | inactive |  |
| C=CC(=O)OC | inactive |  |
| CC(C)CCCCCCCOC(=O)c1ccccc1C(=O)OCCCCCCCC(C)C | inactive |  |
| N#CCNCC#N | inactive |  |
| CN(C)N | inactive |  |
| CN1C[C@H](C(=O)N[C@]2(C)O[C@@]3(O)[C@@H]4CCCN4C(=O)[C@H](Cc4ccccc4)N3C2=O)C=C2c3cccc4[nH]cc(c34)C[C@H]21 | inactive |  |
| O=[N+]([O-])C=Cc1ccccc1 |  | 22.7 µM (active) |
| Nc1ccc(Cl)c(Cl)c1 | inactive |  |
| CCCCOP(=O)(O)OCCCC | inactive |  |
| O=C(O)CCl | inactive |  |
| CC(O)CN(CC(C)O)CC(C)O (centres undefined) | inactive |  |
| Nc1cc(Cl)cc(Cl)c1 | inactive |  |
| O=[N+]([O-])c1ccc(Cl)cc1 | inactive |  |

| SMILES | outcome | AC50 |
| --- | --- | --- |
| Cc1ccc(C)c2ccccc12 | inactive |  |
| C=CCO | inactive |  |
| COC(=O)COc1ccc(Cl)cc1Cl | inactive |  |
| [CH3][Sn]([Cl])([Cl])[Cl] | inactive |  |
| CC(=O)c1cc2c(cc1C)C(C)(C)C(C)CC2(C)C (centres undefined) | inactive |  |
| Nc1ccc(-c2ccc(N)c(N)c2)cc1N | inactive |  |
| c1cc(OCC2CO2)ccc1Cc1ccc(OCC2CO2)cc1 (centres undefined) | inactive |  |
| C=CC(=O)OCCCCOC(=O)C=C | inactive |  |
| c1ccc2c(c1)CCCC2 | inactive |  |
| CCOC(=O)C1OC1(C)c1ccccc1 (centres undefined) | inactive |  |
| [Cl][Sb]([Cl])[Cl] | inactive |  |
| COc1ncc(F)c2nc(S(=O)(=O)Nc3c(F)cccc3F)nn12 | inactive |  |
| CC(C)[C@@H](C(=O)O[C@@H](C#N)c1cccc(Oc2ccccc2)c1)c1ccc(Cl)cc1 | inactive |  |
| C[C@]12CC[C@H]3[C@@H](CC[C@@]45O[C@@H]4C(O)=C(C#N)C[C@]35C)[C@@H]1CC[C@@H]2O | inactive |  |
| O=[N+]([O-])c1cc([N+](=O)[O-])c2ccccc2c1 | inactive |  |
| O=C(O)C(Br)Br | inactive |  |
| C=CC(=O)OCCO | inactive |  |
| CCCCCCCCCCCCCCCC[N+](C)(C)C | inactive |  |
